# Hits are enriched below; roughly 2% of the tested compounds scored in any of these assays.
# HGIII-sPLA2 inh – Blocks human group III sPLA2 activity | Q9NZ20 | QFRET BODIPY PC-A2 liposome hydrolysis, fluorescence | inhibition, % at 12.2 µM | 0.56% of 370,000 active;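 active = inhibition above mean plus 3 SD of compounds lying within the high and low control bounds, cut at about 19% in these data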;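 also: 0% = median of test compound wells and 100% = no enzyme DMSO wells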
# Target sequence (Q9NZ20 whole entry, looked up): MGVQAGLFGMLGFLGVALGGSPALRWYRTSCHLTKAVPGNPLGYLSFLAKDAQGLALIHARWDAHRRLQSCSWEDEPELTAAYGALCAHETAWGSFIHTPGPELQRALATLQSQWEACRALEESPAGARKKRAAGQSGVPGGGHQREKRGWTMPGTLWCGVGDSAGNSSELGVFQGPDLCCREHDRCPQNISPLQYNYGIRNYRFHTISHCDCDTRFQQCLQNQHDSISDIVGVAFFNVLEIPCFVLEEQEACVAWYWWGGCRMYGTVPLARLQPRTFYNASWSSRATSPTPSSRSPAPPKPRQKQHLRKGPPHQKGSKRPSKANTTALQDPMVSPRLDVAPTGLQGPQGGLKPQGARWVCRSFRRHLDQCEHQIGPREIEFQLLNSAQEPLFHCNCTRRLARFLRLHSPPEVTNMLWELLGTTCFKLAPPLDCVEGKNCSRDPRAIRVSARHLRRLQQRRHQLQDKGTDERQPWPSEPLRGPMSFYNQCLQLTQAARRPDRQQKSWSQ
# CTSL1 counter – counter-screen for PFM18AAP inhibitors: inhibitors of F. hepatica cathepsin L1; inhibition, % at 5.96 µM; AID 1906; recombinant F. hepatica cathepsin L1, Z-Leu-Arg-MCA fluorescence; 0.49% of 300,000 active;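 active = inhibition above the mean of all tested compounds plus 3 SD, set per screening campaign, cut at about 17% in these data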;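 also: 0% = plate median of test compound wells and 100% = 1 µM Z-Phe-Ala-diazomethylketone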
# NALP1 yeast inh – NALP1 inhibition; 0.61% of 280,000 active; S. cerevisiae NALP1/ASC/caspase-1 growth, X-gal OD620, 72 h; inhibition, % at 10 µM; in the data active = inhibition mostly above about 24%, no sharp cut-off; inactive = mostly below about 32%
# APOBEC3G inh – blocks human APOBEC3G single-stranded DNA deamination | Q9HC16 | recombinant A3G, ssDNA deamination FAM/TAMRA fluorescence | inhibition, % at 20 µM | 0.28% of 330,000 active | AID 493012;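 active = inhibition of at least 40% at 20 µM, with no more than 30% in the related APOBEC3A deaminase screen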;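 also: plate controls were DMSO wells with A3G for no effect and wells lacking A3G enzyme for full effect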
# A3A deaminase – inhibitors of human APOBEC3A DNA deaminase | inhibition, % at 20 µM | AID 493011 | recombinant A3A, FAM/TAMRA ssDNA deamination fluorescence | 0.41% of 330,000 active;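 active = at least 40% inhibition at 20 µM here, with at most 30% in a related deaminase screen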;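 also: plate controls were A3A with DMSO for no effect and wells lacking A3A enzyme for full effect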
# APOBEC3A confirm – confirmation of human APOBEC3A DNA deaminase inhibitors | shares compounds with A3A deaminase | recombinant A3A, ssDNA deaminase UDG fluorescence assay | inhibition, % at 20 µM | 63% of 1,400 active | AID 493151;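 active = inhibition reaching a set limit, 80% of the first screen's cutoff, at 20 µM in any replicate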;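 also: plate controls were DMSO wells with A3A for no effect and wells lacking A3A enzyme for full effect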
# UDG ctr A3A – counter-screen for APOBEC3A inhibitors: UDG; shares compounds with A3A deaminase; UDG counterscreen, FAM/TAMRA uracil oligo fluorescence; inhibition, % at 20 µM; 1,000 tested, under 10 active; call rule not given here
# The depositor's hits bear a star; x = no result given.
SMILES,HGIII-sPLA2 inh,CTSL1 counter,NALP1 yeast inh,APOBEC3G inh,A3A deaminase,APOBEC3A confirm,UDG ctr A3A
COc1ccc(CNC(=S)OC2CCC23CCC(c2ccccc2)CC3)cc1 (centres undefined),3,x,x,x,x,x,x
C=CCn1c(-c2ccoc2C)n[nH]c1=S,-3,-4,32,-7,-5,x,x
O=C(c1ccc(=O)oc1)N1CCCc2ccccc21,-8,2,3,15,71*,60*,x
CCN1C(=O)[C@@H]2Cc3c([nH]c4ccccc34)C(c3cc(OC)c(OC)c(OC)c3)N2C1=S (some centres undefined),-7,-4,-4,-10,59*,-8,-6
Cc1ccc(N2CC(C(=O)Nc3cccc(C(=O)NC4CC4)c3)CC2=O)cc1 (centres undefined),8,x,x,7,41*,23,x
CN1CCN(CC(=O)Nc2sc3c(c2C(=O)Nc2ccccc2)CCCC3)CC1,-6,0,9,6,57*,43*,-2
COCCn1c(Br)nc2c1c(=O)n(C)c(=O)n2C,5,-5,1,-1,48*,1,8
CN(C)S(=O)(=O)c1ccc(N2CCCC2)c(C(=O)Nc2ccc(F)cc2F)c1,-9,2,x,3,41*,1,x
CCOC(=O)N1CCC(NC(=O)C2CCCN(C(=O)N3CCOc4ccccc43)C2)CC1 (centres undefined),3,-3,-4,-6,54*,-4,-1
CC[n+]1ccc(/C=C/c2c[nH]c3ccccc23)cc1,-28,0,17,2,48*,64*,-8
COC(=O)C1CN(Cc2cn(Cc3ccccc3)nn2)CCS(=O)(=O)N1Cc1ccc(OC)cc1 (centres undefined),-4,x,x,x,x,x,x
O=C(OC12CCCN(C1)/C(=C/c1ccc(Cl)cc1)C2)c1ccccc1 (centres undefined),-10,x,x,x,x,x,x
Nn1c(SCC(=O)Nc2ccccc2-c2ccccc2)nnc1-c1n[nH]c2c1CCC2,-3,x,x,x,x,x,x
CCC(C)N(C(=O)c1csnn1)C(C(=O)NC(C)(C)C)c1ccccc1 (centres undefined),0,-12,-22,-4,62*,-9,0
CCc1ccc(NS(=O)(=O)c2ccc(C)c(C(=O)N3CCOCC3)c2)cc1,6,1,8,15,75*,91*,-5
O=C(NC(=S)NC1CCSC1=O)c1ccc([N+](=O)[O-])cc1 (centres undefined),5,3,-8,5,-7,x,x
CCOC(=O)N1CCN(S(=O)(=O)c2ccc(F)c(C(=O)Nc3ccc(C)c(Cl)c3)c2)CC1,-38,8,39,8,6,x,x
COc1cc(Cl)c(C)cc1NC(=O)CSc1sc2c(O)cc(=O)[nH]c2c1C#N,11,3,8,26,69*,18*,1
Cc1ccc(C)c(NC(=O)Cn2nnc(-c3ccncc3)n2)c1,13,x,x,x,x,x,x
C[n+]1ccc(/C=C/c2cccs2)cc1,1,0,11,21,52*,54*,x
CN(Cc1ccccc1)C(=O)c1ncn(C)c1C(=O)N(C)Cc1ccccc1,4,x,x,14,60*,67*,5
Cc1ccc(-n2c(SCc3cccc(F)c3)nc3sc4c(c3c2=O)CCCC4)cc1,4,x,x,x,x,x,x
CCCN(CCC)C1=CC(=[N+]2CCCC2)CC(C)(C)C1,8,3,16,27,60*,31,x
N#CCC[C@H]1CC[C@]2(CCCN(Cc3cccc4ccccc34)C2)O1,-2,x,x,x,x,x,x
COc1cc(OC)c2ccc(=O)oc2c1C(CCN1CCCC1)c1ccc2c(c1)OCO2 (centres undefined),-4,2,-2,20,64*,-1,x
SMILES,HGIII-sPLA2 inh,CTSL1 counter,NALP1 yeast inh,APOBEC3G inh,A3A deaminase,APOBEC3A confirm,UDG ctr A3A
Cc1ccc(C)c(NC(=O)c2cc[n+](C)cc2)c1,2,5,0,9,79*,69*,-2
Clc1ccc(N2CCN(c3cnc4ccccc4n3)CC2)cc1,2,2,49,-6,-7,x,x
CSc1nc2ccc(NS(=O)(=O)c3ccc(Br)s3)cc2s1,-23,0,-1,-4,0,x,x
COc1ccc(NC(=O)CCCSc2ccccc2)cc1,-7,2,19,9,42*,7,x
O=C(CSc1nc2ccccc2nc1N1CCCCC1)NCc1ccc(Cl)cc1Cl,6,x,x,x,x,x,x
CC(=O)c1ccc(S(=O)(=O)N2Cc3ccccc3CC2C(=O)O)cc1 (centres undefined),0,0,10,19,56*,56*,2
Cc1ccc(CN[C@@H]2CC[C@@]34CCCN3C(=O)CCC[C@H]4C2)cc1,2,x,x,x,x,x,x
O=C(CCn1nnc(-c2cccs2)n1)NCc1cccs1,2,x,x,x,x,x,x
CSc1nc2ccc(NC(=O)c3ccc(=O)[nH]c3)cc2s1,5,-3,22,3,42*,23,x
COC(=O)N1CCC[C@H]1c1cccc2[nH]cc(C)c12,-8,x,x,x,x,x,x
CC(=O)c1ccc(-c2ccccc2OC(F)(F)F)o1,-3,1,20,-10,-5,x,x
CC1(C)CC(=O)C=C(Nc2ccccc2NC(=O)c2cccc(F)c2F)C1,4,x,x,x,x,x,x
CCCCNC(=O)[C@H]1C[C@H]1[C@@H](O)[C@H](CO)NC(=O)[C@H](Cc1ccccc1)NC(=O)OC(C)(C)C,5,7,7,-8,66*,-9,-1
O=C(NC1=C(Nc2ccc(Cl)cc2)C(=O)c2ccccc2C1=O)c1ccccc1,13,7,26,0,5,x,x
O=C(CSC1=NCCS1)NC1CCCCC1,3,-5,14,8,49*,52*,0
CC(C)N1CCCCC(NC(=O)COCc2ccccc2)C1=O (centres undefined),8,x,x,x,x,x,x
CCOC(=O)[C@]12CCCC3=C1N(CCC3)C(=O)[C@@H](CC(=O)N1CCCC1)C2,4,x,x,x,x,x,x
Cc1cc(/C=C2\SC(=O)N(C)C2=O)c(C)n1-c1ccc(O)cc1,-9,-3,15,-2,-6,x,x
COc1ccc2c(c1)CCc1sc(NC(=O)c3ccc(C)cc3)nc1-2,-7,2,11,5,50*,26,x
CCN(CC)c1ccc(C=NNC(=O)Cc2cc(=O)[nH][nH]2)c(O)c1,-1,x,x,x,x,x,x
O=C(CNC(=O)OCc1ccccc1)Nc1ccc(F)cc1,2,x,x,20,67*,70*,1
O=C1ON=C(c2ccc(Cl)c([N+](=O)[O-])c2)/C1=C/c1cccc([N+](=O)[O-])c1O,19,x,x,23,82*,88*,-3
C#CCN(C)S(=O)(=O)c1ccc(N2CCCC2)cc1Br,5,x,x,x,x,x,x
COc1ccc(NC(=O)N2CCC(c3nc4ccc(Cl)cc4[nH]3)CC2)cc1OC,-2,x,x,x,x,x,x
O=C(CSc1n[nH]c(-c2ccncc2)n1)Nc1ccc(Cl)c(Cl)c1,-4,2,27,15,59*,48*,6

# Assay outcomes as filed in PubChem BioAssay.
